# Laboratory results: the supplement of paper PMC8728848
# Only a selection was taken, and the strongest signals are over-represented in it overall.
# B1: Loc1 (Escherichia coli) (protein)
# chain: APCALTNVGEQRGTYILKPLSMKGNLTAEKIENTGNIIECTDLQETTNAIKVHFLTQNALKFKVGSRHYIINFPFEYDGKKIELPGKSSYNLEEMLSAINFTIPYSIASVSDSSNTADIFPGTPFPLLFEIEVSSCTGNNTNCNSVRFNYNLNTILQVNLMTHHHHHH
# How the values were obtained:
# Test in all cases: glycan array binding signal (z-score within array); higher = stronger binding
# Details in all cases: glycan notation: IUPAC condensed, linker removed
# [1] = target: Neu5Ac(a2-3)Gal(b1-3)GlcNAc(b1-2)Man
# Summary of the method: (§1)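 Glycan array binding is given as a within-array Z-score, which can be read as non-binding when negative. The arrays, 3228 of them, came from the Consortium for Functional Glycomics database and were retained only where the protein sequence was available. Z-scores were averaged across arrays of the same protein sequence at different concentrations or buffers and across linkers.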
# [2] = target: Neu5Ac(a2-3)Gal(b1-4)GlcNAc(b1-2)[Neu5Ac(a2-3)Gal(b1-4)GlcNAc(b1-6)]Man(a1-6)[Neu5Ac(a2-3)Gal(b1-4)GlcNAc(b1-2)Man(a1-3)][GlcNAc(b1-4)]Man(b1-4)GlcNAc(b1-4)GlcNAc
# Summary of the method: as §1
# [3] = target: Neu5Ac(a2-3)Gal(b1-4)GlcNAc(b1-3)Gal(b1-4)GlcNAc(b1-3)Gal(b1-4)GlcNAc(b1-2)Man(a1-3)[Neu5Ac(a2-3)Gal(b1-4)GlcNAc(b1-3)Gal(b1-4)GlcNAc(b1-3)Gal(b1-4)GlcNAc(b1-2)Man(a1-6)]GalNAc
# Summary of the method: as §1
# [4] = target: Neu5Ac(a2-3)Gal(b1-4)[Fuc(a1-3)]GlcNAc6S
# Summary of the method: as §1
# [5] = target: Neu5Ac(a2-6)Gal(b1-4)GlcNAc(b1-2)Man(a1-3)[Neu5Ac(a2-3)Gal(b1-4)GlcNAc(b1-2)Man(a1-6)]Man(b1-4)GlcNAc(b1-4)GlcNAc
# Summary of the method: as §1
# [6] = target: Neu5Ac(a2-8)Neu5Ac
# Summary of the method: as §1
# [7] = target: Neu5Ac(a2-8)Neu5Ac(a2-3)Gal(b1-4)Glc
# Summary of the method: as §1
# [8] = target: Neu5Ac(b2-6)GalNAc
# Summary of the method: as §1
# [9] = target: Neu5Gc(a2-6)GalNAc
# Summary of the method: as §1
binder,measurement,setting,value
B1,glycan array binding signal (z-score),[1],-0.478
same,glycan array binding signal (z-score),[2],-0.322
same,glycan array binding signal (z-score),[3],2.75
same,glycan array binding signal (z-score),[4],0.57
same,glycan array binding signal (z-score),[5],0.21
same,glycan array binding signal (z-score),[6],0.04
same,glycan array binding signal (z-score),[7],8.5
same,glycan array binding signal (z-score),[8],-0.643
same,glycan array binding signal (z-score),[9],0.381
